Our source for the outcome and Potency values is PubChem BioAssay (NCATS).

Records with an inconclusive call do not appear. Active and inactive are the calls of the source. Calls come from the whole dose curve; as a rule, active = well fitted curve in the direction sought with a large enough effect; inconclusive = small, poorly fitted or top-dose-only effect, or another doubt; inactive = no such curve, though single readings can be large; an effect the other way counts as inactive or inconclusive.

Test [1] has as its target Nuclear receptor subfamily 1 group I member 3 (Homo sapiens) (UniProt Q14994). The experiment in a line: qHTS for Constitutive Androstane Receptor (CAR) Agonist screened against the NCATS CANVASS Library (AID 1347373).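 Note: every well also contained 1.5 µM PK11195 alongside the test compound.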 From the text:
Natural products and their derivatives continue to be wellsprings of nascent therapeutic potential. However, many laboratories have limited resources for biological evaluation, leaving their previously isolated or synthesized compounds largely or completely untested. To address this issue, the Canvass library of natural products was assembled (https://tripod.nih.gov/canvass), in collaboration with academic and industry researchers, for quantitative high-throughput screening (qHTS) across a diverse set of cell-based and biochemical assays. […] The library was formatted into 1536-well plates and evaluated in 50 qHTS (in an 11-pnt concentration series) bioassays with broad scope of disease-relevant mechanisms. The resulting data set from 50 different assays was then systematically analyzed to identify overall trends and specific natural products with interesting biological activities. […]
Material: A double-stable (hCAR and CYP2B6-2.2kb) transfected cell line, derived from human hepatoma (HepG2) cells, was utilized for the duration of the quantitative high-throughput screens. […] A first readout of fluorescence signal was acquired via the ViewLux (PerkinElmer) plate reader using a FITC dichroic mirror, excitation 405/10 nm filter, and emission 540/25 nm filter; and using 65 light energy, 1 second exposure, and 2x binning settings. […]

Test [2] can be described thus: 10-beta competent E. coli microbial cell viability qHTS against the NCATS CANVASS Library (AID 1347376). Note: series mostly up to about 46 µM. An outline of the steps:
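Cytotoxicity toward competent E. coli is scored from cellular ATP content via BacTiter-Glo luminescence following overnight compound exposure at 37C, 5% CO2.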

Test [3] in a line: DH5-alpha competent E. coli microbial cell viability qHTS against the NCATS CANVASS Library (AID 1347377). To be noted: outcome: dose series up to 46.1 µM. An outline of the steps:
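Cell viability of competent DH5-alpha E. coli is scored from ATP content by luminescence. Cells sit overnight at 37C with compound across an 11-point concentration series.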

Test [4] can be described thus: qHTS for H2AX Agonists against the NCATS CANVASS Library (AID 1347378). The gist of the method:
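CHO-K1 cells were plated overnight at 37C, then exposed to compounds (concentration series, 0.76% DMSO final) for 3 hr at 37C. Lysates received Eu-cryptate anti-pH2AX (S139) and d2 anti-H2AX antibodies; after 24 hr at room temperature, TR-FRET 665/620 nm ratio was read.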

Test [5] in a line: qHTS for Inflammasome Signaling Inhibitors: IL-1-beta AlphaLISA screen against the NCATS CANVASS Library (AID 1347379).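 Note: human THP-1 cells primed with LPS then triggered with ATP; secreted IL-1B measured as AlphaLISA emission at 615 nm; lower signal means less IL-1B release which is the wanted effect.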 The gist of the method: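 Human THP-1 cells were pretreated 1 hr at 37 °C with compounds (up to 57.5 uM final), then stimulated with LPS (250 ng/mL final) and ATP (1.25 mM final). Secreted IL-1B was read by AlphaLISA after 16 hr.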
Test [6] is described as follows: qHTS for Antimalaria activity screened against the NCATS CANVASS Library (AID 1347380). Note: nearly all actives have a fitted effect of over 40% in size. Note: potency is the fitted concentration of half-maximal effect. The gist of the method: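 Growth inhibition of asexual erythrocytic P. falciparum Dd2 was quantified by SYBR Green DNA staining. Cultures grew 72 h with compound (11-point series) in hypoxic gas at 37C; lysis and staining lasted 18 h.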
Test [7] can be described thus: Inflammasome Signaling qHTS Counterscreen: IL-1-beta AlphaLISA counterscreen against the NCATS CANVASS Library (AID 1347381).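 Note: cell-free check with purified IL-1β in medium and no THP-1 cells; series mostly up to about 57 µM.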 An excerpt: Natural products and their derivatives continue to be wellsprings of nascent therapeutic potential. However, many laboratories have limited resources for biological evaluation, leaving their previously isolated or synthesized compounds largely or completely untested. To address this issue, the Canvass library of natural products was assembled (https://tripod.nih.gov/canvass), in collaboration with academic and industry researchers, for quantitative high-throughput screening (qHTS) across a diverse set of cell-based and biochemical assays. The pure (>85% purity by liquid chromatography/mass spectrometry [LC/MS]) Canvass library of 346 natural products were submitted by 45 academic laboratories and companies around the world. We collected pure natural products to circumvent deconvolution and structure elucidation due to time and resource limitations. The library was formatted into 1536-well plates and evaluated in 50 qHTS (in an 11-pnt concentration series) bioassays with broad scope of disease-relevant mechanisms. The resulting data set from 50 different assays was then systematically analyzed to identify overall trends and specific natural products with interesting biological activities. […]
IL-1-beta-counterscreen qHTS protocol: 1. […] The AlphaLISA signal was read by the EnVision plate reader (PerkinElmer) using a 680 nm excitation and 615 nm emission filters.

Test [8] is described as follows: Cytotoxicity qHTS for assessment of Hepg2 cells membrane integrity screened against the NCATS CANVASS Library (AID 1347387). An outline of the steps:
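Fluorescence proportional to lysed-cell number, from LDH leaking out of HepG2 cells exposed 5 hr at 37C to 0.59 nM - 46 uM compound (11-point qHTS), is measured after 10 min with CytoTox-ONE.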

Test [9] in a line: qHTS for Activators of p53 Stress Response Pathway screened against the NCATS CANVASS Library (AID 1347388). The gist of the method: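 p53RE-bla HCT-116 cells (4000/well) were pre-incubated for 5 h, then treated with compound (11 points) for 16 h at 37C. After 2 h with CCF4, the 460/530 nm ratio gave reporter activation; CellTiter-Glo measured viability.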
The nature of test [10]: qHTS assay for small molecule disruptors of mitochondrial membrane potential screened against the NCATS CANVASS Library (AID 1347389). Note: series mostly up to about 46 µM; nearly all actives have a fitted effect of over 60% in size. An outline of the steps:
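Compounds tested in 11-point qHTS series on HepG2 cells for 1 hr; membrane-potential dye added for 30 min at 37C. Lower red-to-green ratio indicates loss of potential.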

Chain of Nuclear receptor subfamily 1 group I member 3 (Homo sapiens) (Q14994 whole entry, looked up): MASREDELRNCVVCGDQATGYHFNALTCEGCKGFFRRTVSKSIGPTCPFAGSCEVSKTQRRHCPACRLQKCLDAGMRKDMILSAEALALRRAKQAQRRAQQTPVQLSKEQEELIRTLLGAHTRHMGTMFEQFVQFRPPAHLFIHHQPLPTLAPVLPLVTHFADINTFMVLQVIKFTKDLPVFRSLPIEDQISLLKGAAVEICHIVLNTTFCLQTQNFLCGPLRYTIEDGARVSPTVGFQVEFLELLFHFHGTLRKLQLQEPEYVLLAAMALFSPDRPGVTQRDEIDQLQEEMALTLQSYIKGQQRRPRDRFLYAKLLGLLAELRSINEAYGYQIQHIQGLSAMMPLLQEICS

As for `O=C1C[C@@H]2OCC=C3CN4CC[C@]56c7ccccc7N1[C@H]5[C@H]2[C@H]3C[C@H]46`, the molecule was called inactive in test [1], in test [2], in test [3], in [4], in test [5] and in [7]. For the same molecule, the molecule was classed as inactive in test [8], in [9] and in test [10]. Moreover, in test [6], the Potency was 13 µM (active).
On to `COc1ccc2[nH]cc(CCN)c2c1`, for which the result in test [1], in test [2], in test [3], in test [4], in [5] and in test [7] was inactive. The molecule was classed as inactive in test [8], in [9] and in test [10]. Besides, the Potency result in test [6] was “inactive”.
